Structures are written as SMILES. Inconclusive results are not listed. Unmarked numbers belong to inactive results. Active and inactive are the calls of the source. Unless noted, calls follow the shape of the dose curve; as a rule, active = well fitted curve in the direction sought with a large enough effect in the repeat runs; inconclusive = weak or mixed curves; inactive = no such curve, though single readings can be large; an effect the other way counts as inactive or inconclusive.

12 molecules from PubChem BioAssay (Tox21) can be followed below.

Test [1] is described as follows: qHTS assay to identify small molecule agonists of the peroxisome proliferator-activated receptor delta (PPARd) signaling pathway - cell viability counter screen (AID 743211). Also: % is scaled to controls: 0 for no effect and ±100 for the full control effect; nearly all actives have a fitted effect of over 55% in size. Put shortly: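 Viability of GeneBLAzer PPARd UAS-bla HEK293H cells was assessed after 17 h compound incubation at 37C, using CellTiter-Glo reagent added after the reporter read and luminescence recorded 30 min later.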

Test [2] in a line: qHTS assay to identify small molecule antagonists of the peroxisome proliferator-activated receptor delta (PPARd) signaling pathway - cell viability counter screen (AID 743213). Also: % is scaled to controls: 0 for no effect and ±100 for the full control effect; nearly all actives have a fitted effect of over 50% in size. Put shortly:
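Viability counter-screen, qHTS format: PPARd-bla HEK293H, L165041 300 nM final, 17 h compound exposure at 37 C, CellTiter-Glo luminescence after 30 min RT.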

Test [3] is described as follows: qHTS assay to identify small molecule agonists of the farnesoid-X-receptor (FXR) signaling pathway - cell viability counter screen (AID 743218). Also: % is scaled to controls: 0 for no effect and ±100 for the full control effect; nearly all actives have a fitted effect of over 45% in size. In outline: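 Viability counter screen in the same wells: CellTiter-Glo luminescence, 30 min room-temperature incubation, measured after the beta-lactamase read. Cells were GeneBLAzer FXR-UAS-bla HEK 293T, compound-treated 16 h at 37C.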

A short description of test [4]: qHTS assay to identify small molecule antagonists of the farnesoid-X-receptor (FXR) signaling pathway - cell viability counter screen (AID 743221; active = well fitted cell-killing curve with a large enough effect in the repeat runs, not every such curve was filed as active; also: % is scaled to controls: 0 for no effect and ±100 for the full control effect; nearly all actives have a fitted effect of over 50% in size). In outline: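 Quantitative HTS of the Tox21 10K library run in parallel with the beta-lactamase reporter read. HEK 293T cells carrying a UAS-driven bla reporter got compound and 50 uM CDCA (final) for 16 h; ATP-based luminescence followed.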

The nature of test [5]: qHTS assay to identify small molecule agonists of the vitamin D receptor (VDR) signaling pathway - cell viability counter screen (AID 743224). Also: series mostly up to about 63 µM; % is scaled to controls: 0 for no effect and ±100 for the full control effect; nearly all actives have a fitted effect of over 50% in size. In outline: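 Counter screen run in the same wells as the VDR-bla reporter assay: CellTiter-Glo luminescence, 30 min at room temperature, after 16 h compound treatment at 37C of cells pre-plated for 4 h.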
Test [6] is described as follows: qHTS assay to identify small molecule antagonists of the vitamin D receptor (VDR) signaling pathway - cell viability counter screen (AID 743225). Also: % is scaled to controls: 0 for no effect and ±100 for the full control effect; nearly all actives have a fitted effect of over 50% in size. Put shortly: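 Cells (VDR-UAS-bla HEK 293T) are plated, rested 4 h at 37C, dosed with compound and 3 nM final 1-alpha,25-dihydroxy vitamin D3, and incubated 16 h. Viability is taken from CellTiter-Glo luminescence in the reporter wells.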

Test [7] is described as follows: qHTS assay to identify small molecule agonists of the NFkB signaling pathway - cell viability counter screen (AID 1159515; calls by dose curve; also: series mostly up to about 61 µM; % is scaled to controls: 0 for no effect and ±100 for the full control effect; nearly all actives have a fitted effect of over 55% in size). Put shortly: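 Read by CellTiter-Glo luminescence (30 min, room temperature) in the wells also used for the beta-lactamase FRET read. ME-180 NFkB-bla cells at 2,000 per well were plated overnight, then exposed to compound for 5 hr at 37 C.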

The nature of test [8]: qHTS assay to identify small molecule agonists of the endoplasmic reticulum stress response signaling pathway (AID 1159516; active = well fitted activation curve with a large enough effect in the signal ratio in the repeat runs, not every such curve was filed as active; the % refers to the signal ratio; also: % is scaled to controls: 0 for no effect and ±100 for the full control effect). Put shortly:
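Ratiometric FRET readout (405 nm excitation; 460 and 530 nm emission) of a beta-lactamase gene driven by the ER stress response element, after 2 hr substrate loading. HeLa ESRE-bla cells were seeded overnight and treated with compounds for only 5 hr at 37 C.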

A short description of test [9]: qHTS assay to identify small molecule antagonists of the retinoid-related orphan receptor gamma (ROR-gamma) signaling pathway - cell viability counter screen (AID 1159520). Put shortly: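 Tet-on ROR gamma CHO cells (1,000/well) were plated 4 hr, given compounds in DMSO for 2 hr at 37 C, then induced with 1 uM final doxycycline for 16 hr. Viability was read as ATP by CellTiter-Glo luminescence after 30 min.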

Test [10] in a line: qHTS assay to identify small molecule agonists of the AP-1 signaling pathway - cell viability counter screen (AID 1159525; calls by dose curve; also: nearly all actives have a fitted effect of over 55% in size). Put shortly: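 Each titration point was normalised to DMSO and tetra n-octyl ammonium bromide controls. The read was Cell Titer Glo luminescence after 30 min at RT, following 5 h compound exposure of ME-180 AP-1-bla cells at 37 °C.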
The target of test [11] is Retinoic acid receptor RXR-alpha (Homo sapiens) (UniProt P19793). Briefly: qHTS assay to identify small molecule agonists of the RXR signaling pathway (AID 1159527; calls by dose curve; also: % is scaled to controls: 0 for no effect and ±100 for the full control effect; nearly all actives have a fitted effect of over 35% in size). In outline:
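qHTS of the Tox21 10K library in GeneBLAzer RXR-alpha HEK 293T cells carrying a beta-lactamase reporter […]; 16 hr treatment, 9-cis retinoic acid as agonist control, FRET read-out.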

Test [12] in a line: qHTS assay to identify small molecule agonists of the AP-1 signaling pathway (AID 1159526; calls by dose curve; also: % is scaled to controls: 0 for no effect and ±100 for the full control effect).
The target of test [13] is Nuclear receptor ROR-gamma (Homo sapiens) (UniProt P51449). Briefly: qHTS assay to identify small molecule antagonists of the retinoid-related orphan receptor gamma (ROR-gamma) signaling pathway (AID 1159521; also: nearly all actives have a fitted effect of over 50% in size; also: potency is read from the fitted curve at half-maximal effect). Put shortly:
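RORγ antagonism is scored from reduced reporter luminescence in Tet-on CHO cells. Induction used 1 uM final doxycycline hyclate for 16 h at 37 C, following a 2 h compound exposure.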

The target in test [14] is Bile acid receptor (Homo sapiens) (UniProt Q96RI1). Nature of the test: qHTS assay to identify small molecule antagonists of the farnesoid-X-receptor (FXR) signaling pathway (AID 743217; active = well fitted inhibition curve with a large enough effect in the signal ratio in the repeat runs, not every such curve was filed as active; the % refers to the signal ratio; also: % is scaled to controls: 0 for no effect and ±100 for the full control effect). Put shortly:
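Antagonist mode: chenodeoxycholic acid at 50 uM final stimulates a UAS-driven beta-lactamase reporter in HEK 293T FXR-bla cells during 16 h, 37C compound exposure. Read-out is FRET substrate fluorescence after 2 h at room temperature.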

For test [15] the target is unchanged. Briefly: qHTS assay to identify small molecule agonists of the farnesoid-X-receptor (FXR) signaling pathway (AID 743220; active = well fitted activation curve with a large enough effect in the signal ratio in the repeat runs, not every such curve was filed as active; the % refers to the signal ratio; also: % is scaled to controls: 0 for no effect and ±100 for the full control effect). Put shortly:
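FXR-UAS-bla HEK 293T cells carrying a UAS-driven beta-lactamase reporter were plated for 5 h at 37C/5% CO2, then exposed to DMSO-dissolved Tox21 10K compounds for 16 h at 37C. A LiveBLAzer B/G FRET substrate was loaded for 2 h at room temperature before fluorescence reading.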

Test [16] deals with Vitamin D3 receptor (Homo sapiens) (UniProt P11473). Nature of the test: qHTS assay to identify small molecule agonists of the vitamin D receptor (VDR) signaling pathway (AID 743222; calls by dose curve; also: % is scaled to controls: 0 for no effect and ±100 for the full control effect). Put shortly:
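Agonist mode, beta-lactamase reporter: fluorescence from LiveBLAzer B/G FRET substrate (2 h, room temperature) read after 16 h compound treatment at 37 C of VDR-bla cells, which were pre-incubated 4 h after seeding.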

Test [17] has the same target. Nature of the test: qHTS assay to identify small molecule antagonists of the vitamin D receptor (VDR) signaling pathway (AID 743223; active = well fitted inhibition curve with a large enough effect in the signal ratio in the repeat runs, not every such curve was filed as active; the % refers to the signal ratio; also: % is scaled to controls: 0 for no effect and ±100 for the full control effect). In outline: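 Fluorescence from LiveBLAzer B/G FRET substrate, read after 2 h at room temperature, reflects beta-lactamase reporter activity in VDR-bla cells treated 16 h at 37C with compounds and agonist 1alpha,25-dihydroxyvitamin D3 (3 nM final).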

Test [18] deals with Peroxisome proliferator-activated receptor delta (Homo sapiens) (UniProt Q03181). Briefly: qHTS assay to identify small molecule agonists of the peroxisome proliferator-activated receptor delta (PPARd) signaling pathway (AID 743212; calls by dose curve). Put shortly: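 Beta-lactamase reporter read by fluorescence (LiveBLAzer B/G FRET, 2 h, room temperature). Test agents, in DMSO, incubated at 37 C with PPARd-bla HEK293H cells.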
Peroxisome proliferator-activated receptor delta (Homo sapiens), sequence (Q03181 whole entry, looked up): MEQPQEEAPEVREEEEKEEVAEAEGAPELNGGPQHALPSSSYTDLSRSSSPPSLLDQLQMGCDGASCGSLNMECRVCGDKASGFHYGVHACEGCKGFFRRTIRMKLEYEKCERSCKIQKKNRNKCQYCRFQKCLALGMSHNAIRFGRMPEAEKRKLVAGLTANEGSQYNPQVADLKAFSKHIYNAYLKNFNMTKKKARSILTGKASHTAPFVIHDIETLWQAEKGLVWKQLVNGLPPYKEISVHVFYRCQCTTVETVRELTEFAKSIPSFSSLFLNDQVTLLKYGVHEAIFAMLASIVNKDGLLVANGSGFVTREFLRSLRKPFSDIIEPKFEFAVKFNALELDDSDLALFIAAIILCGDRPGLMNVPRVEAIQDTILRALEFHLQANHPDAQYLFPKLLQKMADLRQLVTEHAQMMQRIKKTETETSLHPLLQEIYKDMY

Test [19] shares this target. Briefly: qHTS assay to identify small molecule antagonists of the peroxisome proliferator-activated receptor delta (PPARd) signaling pathway (AID 743215; active = well fitted inhibition curve with a large enough effect in the signal ratio in the repeat runs, not every such curve was filed as active; the % refers to the signal ratio). Put shortly: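 Agonist L165041 (300 nM final) added with compound to PPARd-bla HEK293H UAS-bla reporter cells; 17 h incubation at 37 C. Read-out: LiveBLAzer FRET substrate, 2 h at room temperature, fluorescence intensity.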

Bile acid receptor (Homo sapiens), sequence (Q96RI1 whole entry, looked up): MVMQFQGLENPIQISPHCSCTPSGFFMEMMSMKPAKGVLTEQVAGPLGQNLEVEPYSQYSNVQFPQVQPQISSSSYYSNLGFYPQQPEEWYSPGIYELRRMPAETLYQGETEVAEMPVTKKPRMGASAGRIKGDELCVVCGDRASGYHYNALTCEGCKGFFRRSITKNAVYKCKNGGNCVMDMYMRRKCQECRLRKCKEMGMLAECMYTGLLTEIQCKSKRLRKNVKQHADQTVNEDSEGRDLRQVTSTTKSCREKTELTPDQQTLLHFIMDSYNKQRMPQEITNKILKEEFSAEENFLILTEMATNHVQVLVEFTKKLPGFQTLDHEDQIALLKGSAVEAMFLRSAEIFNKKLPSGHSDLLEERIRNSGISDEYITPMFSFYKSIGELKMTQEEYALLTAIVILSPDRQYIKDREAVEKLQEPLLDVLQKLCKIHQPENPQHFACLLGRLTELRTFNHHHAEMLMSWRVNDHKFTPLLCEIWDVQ
Retinoic acid receptor RXR-alpha (Homo sapiens), sequence (P19793 whole entry, looked up): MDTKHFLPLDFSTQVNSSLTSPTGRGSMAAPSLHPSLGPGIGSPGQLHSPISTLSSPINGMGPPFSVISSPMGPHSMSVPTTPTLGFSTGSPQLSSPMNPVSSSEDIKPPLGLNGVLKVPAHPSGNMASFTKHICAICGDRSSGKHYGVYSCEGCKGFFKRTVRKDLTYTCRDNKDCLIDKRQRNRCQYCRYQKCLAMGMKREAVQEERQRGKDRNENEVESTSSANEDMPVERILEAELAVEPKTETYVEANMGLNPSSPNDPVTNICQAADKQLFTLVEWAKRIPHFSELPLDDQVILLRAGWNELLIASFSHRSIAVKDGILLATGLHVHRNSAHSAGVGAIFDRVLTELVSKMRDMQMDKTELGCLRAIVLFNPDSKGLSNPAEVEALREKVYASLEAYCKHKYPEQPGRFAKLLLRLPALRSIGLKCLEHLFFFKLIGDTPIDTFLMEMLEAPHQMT
Vitamin D3 receptor (Homo sapiens), sequence (P11473 whole entry, looked up): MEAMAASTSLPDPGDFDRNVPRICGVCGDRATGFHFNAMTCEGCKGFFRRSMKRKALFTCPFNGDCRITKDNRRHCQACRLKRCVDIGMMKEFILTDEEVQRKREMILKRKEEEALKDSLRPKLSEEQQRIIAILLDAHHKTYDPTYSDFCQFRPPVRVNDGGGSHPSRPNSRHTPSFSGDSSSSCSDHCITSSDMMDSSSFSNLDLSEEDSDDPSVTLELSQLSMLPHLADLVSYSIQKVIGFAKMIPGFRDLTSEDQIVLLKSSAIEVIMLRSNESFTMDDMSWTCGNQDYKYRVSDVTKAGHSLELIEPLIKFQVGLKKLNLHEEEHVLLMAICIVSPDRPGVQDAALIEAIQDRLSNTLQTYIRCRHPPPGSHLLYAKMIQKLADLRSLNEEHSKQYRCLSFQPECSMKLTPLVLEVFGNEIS

As to `O=C(O)CN(CCN(CC(=O)O)CC(=O)O)CC(=O)O`, the results for the activity change, negative = cytotoxicity in test [1], in [4] and in test [5] were 0.566% [at 2.7 µM], -12.7% [at 2.69 µM] and -2.08% [at 2.7 µM], respectively. Also, the viability change, negative = cytotoxic was 5.49% [at 2.83 µM] in [2], -17.2% [at 2.7 µM] in [3], 4.84% [at 3.11 µM] in test [6] and -2.04% [at 2.72 µM] in [10]. Moreover, the activity, negative = cytotoxic in test [7] was -2.83% [at 3.12 µM]. Further, the activation in test [8] was -1.14% [at 3.11 µM]; in test [11], -6.85% [at 2.71 µM]. Also, the activity, negative = cytotoxicity in test [9] is -1.43% [at 3.27 µM].
Consider `O=C(O)CCN(C1(C(=O)NO)CCCC1)S(=O)(=O)c1ccc(Oc2ccc(F)cc2)cc1`, for which the Potency result in test [1], in test [2], in [3], in test [4], in [5] and in [6] was “inactive” throughout. The Potency entry in test [7], in test [8], in [9], in test [10] and in test [12] was “inactive” each time.
Consider `CCc1oc2ccccc2c1C(=O)c1cc(I)c(O)c(I)c1`, for which the Potency entry in test [4], in test [7], in [8], in [9] and in test [10] was “inactive” each time. Besides, in test [13], the Potency is 11.9 µM (active).
`Nc1nc(-c2ccccc2)cs1`: the Potency entry in test [2], in [14], in test [3], in [15], in test [4] and in [16] was “inactive” each time. Moreover, the Potency entry in test [17], in test [6], in test [7], in test [8], in test [9] and in test [10] was “inactive” throughout. In addition, in test [11], the Potency result is “inactive”.
Regarding `CC(=O)c1ccc(C(C)=O)cc1`, the Potency entry in test [1], in test [18], in test [19], in test [14], in test [3] and in test [15] was “inactive” throughout. Besides, the Potency result in [16], in [6], in [7], in test [8], in [9] and in test [10] was “inactive” in each case. In addition, the Potency result in test [12] and in [11] was “inactive” each time.
`COC(=O)c1ccccc1C`: the Potency entry in test [18], in test [2], in test [19], in test [14], in [3] and in test [15] was “inactive” each time. For the same molecule, the Potency entry in test [6], in test [7], in test [8], in test [9], in test [13] and in [12] was “inactive” in each case. In addition, the Potency result in test [11] was “inactive”.
In the case of `CN1CCN2c3ccccc3Cc3ccccc3C2C1` (stereo not given), the Potency entry in [3], in test [16], in [17], in [6], in test [7] and in test [8] was “inactive” in each case. Besides, the Potency entry in [9], in test [13], in [10] and in test [11] was “inactive” each time.
In the case of `CCC(C)[O-].CCC(C)[O-].CCOC(=O)/C=C(/C)[O-].[Al+3]`, the Potency entry in [1], in test [2], in test [3], in test [5], in test [6] and in test [7] was “inactive” throughout. Besides, the Potency entry in test [8], in test [9], in test [10] and in test [12] was “inactive” throughout.
With `CCC(=O)OC(=O)CC`, the Potency entry in test [1], in [18], in [2], in test [19], in test [14] and in test [15] was “inactive” in each case. Besides, the Potency result in test [4], in test [5], in [6], in test [7], in test [8] and in test [9] was “inactive” in each case. The Potency entry in test [13] and in test [12] was “inactive” throughout.
With `O=[N+]([O-])c1ccc(F)c(Cl)c1`, the Potency result in test [1], in test [14], in [3], in test [15], in test [16] and in [17] was “inactive” in each case. Besides, the Potency entry in test [5], in [6], in test [7], in test [8], in [9] and in test [13] was “inactive” in each case. The Potency entry in test [12] and in [11] was “inactive” each time.
`Clc1nnc(Cl)c2ccccc12`: the Potency result in test [1], in test [18], in test [2], in test [19], in test [3] and in [4] was “inactive” throughout. Moreover, the Potency entry in test [16], in [17], in test [5], in test [7], in test [8] and in test [9] was “inactive” each time. For the same molecule, the Potency entry in [13] and in [12] was “inactive” each time.
`O=C(O)c1cc(=O)c2ccccc2o1`: the Potency result in test [18], in [2], in test [19], in [3], in test [4] and in test [16] was “inactive” throughout. Also, the Potency result in test [17], in test [5], in test [6], in test [7], in [8] and in [9] was “inactive” each time. Also, the Potency result in test [10], in test [12] and in test [11] was “inactive” throughout.
